Structures are written as SMILES. Where “and” joins values, the source holds several entries; their conditions need not be identical. Equal entries are not always repeated. About 83,000 compounds went through this panel and 20% of them were active in at least one assay; those are over-represented in the sample as a whole.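 The endpoint reported here, percent growth, reads 100 for growth as untreated, 0 for no net growth and -100 for all cells dead.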 Values without a mark were called inactive. Calls of active or inactive are those of the source. The calls were made as follows: active = growth percent below 10; inactive = the rest. *1 amine or outer side, *2 acyl side, *3 side chain or, on linkers, in order; H or OH if unused. Where a SMILES comes first, the peptide text is derived from it. Bridges are numbered along the chain shown (N, C = ends). Roman numbers before positions name the chains, in order. [ ]: non-standard residue; d: D form. Actinocin(1to9) = Cc1c2oc3c(C)ccc(C(=O)[*:2])c3nc-2c(C(=O)[*:1])c(N)c1=O; NMeV = CN[CH](C(=O)O)C(C)C; Sar = CNCC(=O)O

The test system of one experiment is SNB-19 CNS. Nature of the experiment: NCI-60 one-dose screen, 48 h (100 = growth as untreated, 0 = no growth, -100 = all killed). To be noted: 10 µM unless noted.
As to `C/C(=N\NC(=S)N1CC2CCC(CC2)C1)c1ccccn1`, the growth is 11.7%. With `O=C(Nc1cccc(C(F)(F)F)c1)Oc1ccc(Cl)c2cccnc12`, the growth is 46.1%. As for `CC(=O)c1c(O)c(C)c(O)c2c1OC1=CC(=O)C(C(C)=O)C(=O)C12C` (stereo unspecified), the growth is 96.9%.

On to `N=C(N)Sc1cccc[n+]1[O-]`, for which the growth is 59%. With `Cc1oc2c(C)c3oc(=O)cc(C)c3cc2c1CCl`, the growth is 81.5%.

For `CCC(C)C1NC(=O)C(NC(=O)c2c3nc4c(C(=O)NC5C(=O)NC(C(C)CC)C(=O)N6CCCC6C(=O)N(C)CC(=O)N(C)C(C(C)C)C(=O)OC5C)ccc(C)c4oc-3c(C)c(=O)c2N)C(C)OC(=O)C(C(C)C)N(C)C(=O)CN(C)C(=O)C2CCCN2C1=O` (stereo unspecified) (I: TIP[Sar][NMeV] / II: TIP[Sar][NMeV]; ester I:1-I:C, II:1-II:C; linker I:N-II:N via Actinocin(1to9); configuration not given here), the growth is 4.27% (active).

With `COc1ccc(NC(=O)/C(=C/N2C(=O)/C(=C/c3ccc(OC)c(OC)c3)NC2=S)C(C)=O)cc1`, the growth is 73%. For `O=C1C=CC(=O)c2c(O)c(CO)c(CO)c(O)c21`, the growth is 103%. The same measure, in the same setting: the value for `CCCCCCCCCCCC1=NCCCN1CCCC` was 101%. As for `CN(C)c1ccc(C(C#N)(c2ccccc2)c2ccc(N(C)C)cc2)cc1`, the growth was 63.7%.

For the compound `O=C(Nc1ccc(Cl)c(Cl)c1)OCc1ccco1`, the growth was 63.3%.

Turning to `O=C1/C(=C/c2ccccc2)CCC/C1=C\c1ccccc1`, the growth is 94.6%. As for `N#Cc1c2ccccc2nc2ccccc12`, the growth was 92.1%. For the compound `CCOC(=O)C1(C)CCCC1N` (stereo unspecified), the growth is 93.6%. Regarding `Cc1cc(=O)oc2cc(O)cc(O)c12`, the growth is 104%. `NNc1cccc([N+](=O)[O-])c1`: the growth is 107%. Consider `N#CCc1cccc2ccccc12`, for which the growth was 110%. Turning to `CC1(C)N=c2cc3c(cc2N1c1ccc(Cl)cc1)=Nc1ccccc1N3c1ccc(Cl)cc1`, the growth is 66.5%.

Regarding `Oc1ccc2ccccc2c1N=Nc1nccs1`, the growth was 74.2%. The same measure, in the same setting: the value for `NC(=S)N/N=C\c1nccc2c(N)cccc12` was 30.1%; that for `COC(=O)C(=[N+]=[N-])C(=O)c1ccc([N+](=O)[O-])o1` was 92.9%; that for `OC(c1cc(-c2ccc(C(F)(F)F)cc2)nc(C(F)(F)F)c1)C1CCCCN1` (stereo unspecified) was 33.4% and 37% and 53.7%. On the same count and under the same terms, then `O=C1Nc2ccc(Br)cc2C1=O`, with 101%. As to `C/C=C/c1cc2c(c(=O)o1)C(=O)[C@@H](O)[C@H](C)O2`, the growth is 94.9%. Take `Nc1cccc2cccc([N+](=O)[O-])c12`: the growth was 102%. Turning to `COc1cccc2c1C(=O)c1c(O)c3c(c(O)c1C2=O)C[C@@](O)(C(=O)CO)C[C@@H]3OC1CC(OC(C)=O)C(OC(C)=O)C(C)O1` (stereo partly specified), the growth was -8.8% (active). In the case of `O=C1C=CC(=O)N1c1ccccc1`, the growth was 106%. Take `Cc1cc(N/N=C/c2ccccn2)nc2ccccc12`: the growth is 24.6%. On the same count and under the same terms, then `O=C1C(=O)c2cccnc2-c2ncccc21`, with 0.441% (active); and `CC(CSc1n[nH]c(=S)s1)c1ccccc1` (stereo unspecified), with 102%; and `CC/C(=C(/CC)c1ccc(O)cc1)c1ccc(O)cc1`, with 72.7%.

With `CCOC(=O)C1=NN(c2ccccc2)C(=O)/C1=C\N1C(=O)/C(=C/c2cccc(O)c2)SC1=S`, the growth is 94.4%.

A further experiment relates to U251 CNS. The experiment is described as above. To be noted: 10 µM unless noted.
In the case of `C/C(=N\NC(=S)N1CC2CCC(CC2)C1)c1ccccn1`, the growth was 5.52% (active).

Regarding `O=C(Nc1cccc(C(F)(F)F)c1)Oc1ccc(Cl)c2cccnc12`, the growth is 9% (active). Take `CC(=O)c1c(O)c(C)c(O)c2c1OC1=CC(=O)C(C(C)=O)C(=O)C12C` (stereo unspecified): the growth was 74.9%.

`N=C(N)Sc1cccc[n+]1[O-]`: the growth is 41.5%. Regarding `Cc1oc2c(C)c3oc(=O)cc(C)c3cc2c1CCl`, the growth was 82.9%. For the compound `CCC(C)C1NC(=O)C(NC(=O)c2c3nc4c(C(=O)NC5C(=O)NC(C(C)CC)C(=O)N6CCCC6C(=O)N(C)CC(=O)N(C)C(C(C)C)C(=O)OC5C)ccc(C)c4oc-3c(C)c(=O)c2N)C(C)OC(=O)C(C(C)C)N(C)C(=O)CN(C)C(=O)C2CCCN2C1=O` (stereo unspecified) (I: TIP[Sar][NMeV] / II: TIP[Sar][NMeV]; ester I:1-I:C, II:1-II:C; linker I:N-II:N via Actinocin(1to9); configuration not given here), the growth is 1.81% (active). For `COc1ccc(NC(=O)/C(=C/N2C(=O)/C(=C/c3ccc(OC)c(OC)c3)NC2=S)C(C)=O)cc1`, the growth is 57.3%.

For the compound `O=C1C=CC(=O)c2c(O)c(CO)c(CO)c(O)c21`, the growth is 105%. The same measure, in the same setting: the value for `CCCCCCCCCCCC1=NCCCN1CCCC` was 100%. The same measure, in the same setting: the value for `CN(C)c1ccc(C(C#N)(c2ccccc2)c2ccc(N(C)C)cc2)cc1` was 7.62% (active). With `O=C(Nc1ccc(Cl)c(Cl)c1)OCc1ccco1`, the growth was 43.1%. On to `O=C1/C(=C/c2ccccc2)CCC/C1=C\c1ccccc1`, for which the growth was 66.2%. As for `N#Cc1c2ccccc2nc2ccccc12`, the growth was 94.9%. Consider `CCOC(=O)C1(C)CCCC1N` (stereo unspecified), for which the growth is 110%.

`Cc1cc(=O)oc2cc(O)cc(O)c12`: the growth is 107%. Consider `NNc1cccc([N+](=O)[O-])c1`, for which the growth was 89%. For `N#CCc1cccc2ccccc12`, the growth was 108%. For `CC1(C)N=c2cc3c(cc2N1c1ccc(Cl)cc1)=Nc1ccccc1N3c1ccc(Cl)cc1`, the growth is 39.3%.

In the case of `Oc1ccc2ccccc2c1N=Nc1nccs1`, the growth is 4.79% (active). As for `NC(=S)N/N=C\c1nccc2c(N)cccc12`, the growth is 17.8%. As for `COC(=O)C(=[N+]=[N-])C(=O)c1ccc([N+](=O)[O-])o1`, the growth is 88.7%. Take `OC(c1cc(-c2ccc(C(F)(F)F)cc2)nc(C(F)(F)F)c1)C1CCCCN1` (stereo unspecified): the growth was -89% (active) and -95.4% (active) and -62% (active). For the compound `O=C1Nc2ccc(Br)cc2C1=O`, the growth was 98.5%. As to `C/C=C/c1cc2c(c(=O)o1)C(=O)[C@@H](O)[C@H](C)O2`, the growth was 40.4%. Regarding `Nc1cccc2cccc([N+](=O)[O-])c12`, the growth was 101%. Consider `COc1cccc2c1C(=O)c1c(O)c3c(c(O)c1C2=O)C[C@@](O)(C(=O)CO)C[C@@H]3OC1CC(OC(C)=O)C(OC(C)=O)C(C)O1` (stereo partly specified), for which the growth is -42.9% (active). For `O=C1C=CC(=O)N1c1ccccc1`, the growth is 94.1%. In the case of `CCOC(=O)C1=C(C(=O)c2ccccc2)C(c2cccc([N+](=O)[O-])c2)C(C(=O)c2ccccc2)=C(C(=O)OCC)N1`, the growth was 79.9%. As for `N#C/C(=N\Nc1ccc(Cl)cc1)C(=O)C1CC1`, the growth is 40.5%.

For `Cc1cc(N/N=C/c2ccccn2)nc2ccccc12`, the growth was 4.92% (active).

Turning to `O=C1C(=O)c2cccnc2-c2ncccc21`, the growth was -91.5% (active). Turning to `CC(CSc1n[nH]c(=S)s1)c1ccccc1` (stereo unspecified), the growth was 107%. On the same count and under the same terms, the value for `CC/C(=C(/CC)c1ccc(O)cc1)c1ccc(O)cc1` was 42.5%. Still for that read-out and setting: the value for `CCOC(=O)C1=NN(c2ccccc2)C(=O)/C1=C\N1C(=O)/C(=C/c2cccc(O)c2)SC1=S` was 89%.

For the origin of these results see PubChem BioAssay (NCI).
